# Laboratory results as given in PubChem BioAssay (NCATS).
# “And” between values parts separate entries of the source, which are not always exact repeats. Equal values may be shown once. Values without a mark were called inactive. Results filed as inconclusive are left out. Where a call stands in place of a potency, no number is given. The source made the active and inactive calls. Unless noted, calls come from the whole dose curve; as a rule, active = well fitted curve in the direction sought with a large enough effect; inconclusive = small, poorly fitted or top-dose-only effect, or another doubt; inactive = no such curve, though single readings can be large; an effect the other way counts as inactive or inconclusive.
# What was measured:
# [1] = Inducers of the Endoplasmic Reticulum Stress Response (ERSR) in human glioma: Validation (AID 504836); conditions: human glioma cells, ER stress response reporter; series mostly up to 38.3 µM
# In short: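 Stably transfected U87-MG human glioma cells carrying a GRP78-based luminescent sensor were seeded at 1000 cells/well, pin-dosed with compounds and incubated 16 h. Luciferase reagent was then added, and end-point luminescence was read after 10 min at room temperature.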
# [2] = target: ATPase family AAA domain-containing protein 5 (Homo sapiens) (UniProt Q96QE3); assay: Validation screen for small molecules that inhibit ELG1-dependent DNA repair in human embryonic kidney (HEK293T) cells expressing luciferase-tagged ELG1 (AID 493107); conditions: HEK293T ELG1-luciferase level, luminescence, 5-fluorouridine co-treatment, 16 h; series mostly up to 46.1 µM;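 note: cells co-treated with the DNA-damaging agent 5-fluorouridine alongside compound; inhibitors lower the ELG1-luciferase luminescence signal; nearly all actives have a fitted effect of over 70% in size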
# In short: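 Luminescence from ONE-Glo, developed 30 min at room temperature, served as read-out of ELG1-luciferase levels. Beforehand, reporter HEK293T cells received 5-fluorouridine plus test compound for 16 hr at 37 °C.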
# [3] = target: Thyrotropin-releasing hormone receptor (Homo sapiens) (UniProt P34981); assay: qHTS for Small Molecule Agonists and Allosteric Enhancers of Human TRH Receptor: Validation Screen for Agonists (AID 493127;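 active = calcium activation more than 3 SD above the typical response in the agonist read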;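 note: intracellular calcium rise by fluo-8 fluorescence before TRH EC20 addition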); conditions: TRH receptor agonist cell assay; at 2 µM; hits give high values
# In short: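 Cells 2000/well, 10% FCS, 18 h 33.5C/5% CO2 → fluo-8 Ca dye, RT 30 min–1.5 h → FDSS baseline 10 × 1 s → compound added → 230 cycles (1 s/cycle) agonist mode. TRH controls.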
# [4] = qHTS for Inhibitors of Cell Surface uPA Generation: Validation Assay (AID 493164); conditions: mouse cells, plasminogen activation; series mostly up to 38.3 µM
# In short: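 RAW 264.7 cells (4000/well) were plated overnight, then exposed for 18 h at 37 C, 5% CO2 to compounds in a 7-point 1:5 titration (2.45 nM–38.3 uM final). Intracellular ATP was read by ATP-Lite luminescence.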
# [5] = target: Galactokinase (Homo sapiens) (UniProt P51570); assay: qHTS Validation Assay for Inhibitors of Human Galactokinase (GALK) (AID 493189); conditions: purified human GALK enzyme activity, qHTS 7-point titration; series mostly up to 57.5 µM
# In short: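 Enzyme activity is inferred from ATP consumption: human GALK phosphorylates galactose (100 uM) using 35 uM ATP for 1 h at room temperature, and luciferase-based Kinase-Glo Plus reports unconsumed ATP.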
# [6] = Validation screen for small molecules that induce DNA re-replication in SW480 colon adenocarcinoma cells (AID 504364); conditions: DNA re-replication phenotype (high-content imaging); series mostly up to 46.1 µM
# In short: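 250 cells/well; compound pinned in; 48 hr, 37 C, 5% CO2; Hoechst added, 40 min; nuclear fluorescence imaged, 405 ex / 500-530 em; re-replication scored as increase in high-intensity nuclei.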
# [7] = target: Peptidyl-prolyl cis-trans isomerase NIMA-interacting 1 (Homo sapiens) (UniProt Q13526); assay: qHTS Validation Assay to Find Inhibitors of Pin1 (AID 504536; active = well fitted inhibition curve with a large enough effect in the polarisation, with a control signal flat, not every such curve was filed as active; the % refers to the polarisation); conditions: Pin1 fluorescence polarization peptide binding assay; series mostly up to 57.5 µM
# In short: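 Fluorescence polarization competition: compounds (titration) displace HiFluor-488-labeled Pin1-1b peptide from Pin1 (0.3 uM final) in pH 7.5 HEPES buffer with DTT, 10 min at room temperature; %Activity normalized to no-enzyme wells, curves fitted.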
# [8] = target: Phosphoglycerate kinase, glycosomal (Trypanosoma brucei brucei) (UniProt P07378); assay: qHTS Validation Assay to Find Inhibitors of Phosphoglycerate Kinase (AID 504547); conditions: enzymatic PGK inhibition, coupled luminescence read-out; series mostly up to 57.5 µM
# In short: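 Substrate/PGK mix plus compound; reaction started with GAPDH (100nM final) to form 1,3-BPG; 60 min RT; Kinase-Glo Plus 10 min; luminescence. TEA 100mM pH 7.6, MgCl2 5mM, Tween-20 0.01%.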
# [9] = target: phosphoglycerate mutase (Leishmania major) (UniProt Q4Q090); assay: qHTS Validation Assay to Find Inhibitors of Phosphoglycerate Mutase (AID 504548); conditions: biochemical enzyme activity; series mostly up to 57.5 µM
# In short: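 Lm PGAM at 1.25 nM final with substrate in 100 mM TEA pH 7.6, 5 mM MgCl2, 0.01% Tween-20; 45 min at room temperature. Kinase-GloPlus added, 10 min, end-point luminescence read.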
# [10] = target: Ubiquitin carboxyl-terminal hydrolase 1 (Homo sapiens) (UniProt O94782); assay: Inhibitors of USP1/UAF1: Pilot qHTS (AID 504865); conditions: purified USP1/UAF1, Ub-rhodamine cleavage fluorescence; series mostly up to 114 µM; note: nearly all actives have a fitted effect of over 35% in size; note: potency is the fitted concentration of half-maximal effect
# In short: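 Enzyme-free wells gave the negative control, while test wells held 1nM USP1/UAF1 preincubated with compound for 15 min at room temperature. Ub-Rho at 150nM final started the reaction, and fluorescence at 480/540 nm was recorded kinetically.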
# [11] = qHTS for Inhibitors of ATXN expression: Validation of Cytotoxic Assay (AID 588349); conditions: cytotoxicity counter-screen for ATXN expression inhibitors, cell viability; series mostly up to 57.1 µM
# In short: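 Read-out: ATP-based luminescence (CellTiter Glo) reflecting viability of HEK293 cells after 72 hr incubation at 37 degrees C with a concentration series of each compound.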
# [12] = qHTS for Inhibitors of ATXN expression: Validation (AID 588378); conditions: cell-based ATXN2 expression reporter assay, luminescence; series mostly up to 57.1 µM; note: nearly all actives have a fitted effect of over 75% in size
# In short: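 After a 2 h attachment and 24 h compound incubation, HEK293-ATXN2-FFLuc wells are read for fluorescence at 405 nm excitation/525 nm emission as a viability measure, then for Bright-Glo luminescence reflecting ATXN2 expression.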
# [13] = target: Estrogen receptor (Homo sapiens) (UniProt P03372); assay: qHTS assay for small molecule antagonists of estrogen receptor alpha signaling (AID 588513; active = well fitted curve in the direction sought with a large enough effect in the signal ratio, with a control signal flat, not every such curve was filed as active; the % refers to the signal ratio); conditions: ER-alpha-UAS-bla HEK293, beta-lactamase ratio, antagonist mode; series mostly up to 76.9 µM
# In short: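 Antagonist-mode qHTS in ER-alpha-UAS-bla HEK 293 cells: compound titration, 0.5nM estradiol for 18 h, CCF4 fluorescence, Hill-derived IC50.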
# [14] = target: Bile acid receptor (Homo sapiens) (UniProt Q96RI1); assay: qHTS assay for small molecule antagonists of farnesoid X receptor signaling (AID 588526; calls by dose curve; note: potency is the fitted concentration of half-maximal effect); conditions: HEK293T FXR-UAS-bla, beta-lactamase ratio, antagonist mode; series mostly up to 76.7 µM
# In short: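 Concentration-response titrations were fitted to the Hill equation for half-maximal inhibition and maximal response, with data normalised to 50 uM chenodeoxycholic acid and DMSO control wells. Cells: FXR-UAS-bla HEK293T, dialyzed FBS.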
# [15] = target: Bile acid receptor (Homo sapiens) (UniProt Q96RI1); assay: qHTS assay for small molecule agonists of farnesoid X receptor signaling (AID 588527; calls by dose curve); conditions: HEK293T FXR-UAS-bla, beta-lactamase ratio, 16 h; hits give high values
# In short: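 FXR-UAS-bla HEK293T cells (10% dialyzed FBS) preincubated 5-7 h at 37 C, then compounds at up to 92 uM for 16 h at 37 C. CCF4 beta-lactamase read-out after 2 h RT. Normalized to chenodeoxycholic acid (100 uM) and DMSO; Hill fit gave EC50 and efficacy.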
# [16] = target: Estrogen receptor (Homo sapiens) (UniProt P03372); assay: qHTS assay for small molecule agonists of estrogen receptor alpha signaling (AID 588514; calls by dose curve; note: potency is the fitted concentration of half-maximal effect; nearly all actives have a fitted effect of over 70% in size); conditions: ER-alpha-UAS-bla HEK293, beta-lactamase ratio, 18 h; series mostly up to 76.8 µM
# In short: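 Cells were plated at 5000/well, incubated 4 hrs at 37 C, dosed with compound titration series, incubated 18 hrs at 37 C, loaded with CCF4 dye for 2 hrs at RT, then fluorescence was read.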
# Sequence of Bile acid receptor (Homo sapiens) (Q96RI1 whole entry, looked up): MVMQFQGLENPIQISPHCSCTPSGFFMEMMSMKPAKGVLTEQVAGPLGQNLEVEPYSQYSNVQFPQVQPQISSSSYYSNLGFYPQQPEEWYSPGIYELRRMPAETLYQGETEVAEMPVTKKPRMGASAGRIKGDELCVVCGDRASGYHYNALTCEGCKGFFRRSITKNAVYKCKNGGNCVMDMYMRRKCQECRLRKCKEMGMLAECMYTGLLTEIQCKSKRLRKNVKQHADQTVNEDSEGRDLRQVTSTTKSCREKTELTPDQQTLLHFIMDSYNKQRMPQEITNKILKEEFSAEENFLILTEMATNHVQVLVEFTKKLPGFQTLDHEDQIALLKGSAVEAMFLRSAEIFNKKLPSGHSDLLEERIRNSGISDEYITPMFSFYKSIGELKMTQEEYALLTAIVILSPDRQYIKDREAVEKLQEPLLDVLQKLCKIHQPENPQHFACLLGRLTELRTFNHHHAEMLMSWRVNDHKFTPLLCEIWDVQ
# Sequence of Ubiquitin carboxyl-terminal hydrolase 1 (Homo sapiens) (O94782 whole entry, looked up): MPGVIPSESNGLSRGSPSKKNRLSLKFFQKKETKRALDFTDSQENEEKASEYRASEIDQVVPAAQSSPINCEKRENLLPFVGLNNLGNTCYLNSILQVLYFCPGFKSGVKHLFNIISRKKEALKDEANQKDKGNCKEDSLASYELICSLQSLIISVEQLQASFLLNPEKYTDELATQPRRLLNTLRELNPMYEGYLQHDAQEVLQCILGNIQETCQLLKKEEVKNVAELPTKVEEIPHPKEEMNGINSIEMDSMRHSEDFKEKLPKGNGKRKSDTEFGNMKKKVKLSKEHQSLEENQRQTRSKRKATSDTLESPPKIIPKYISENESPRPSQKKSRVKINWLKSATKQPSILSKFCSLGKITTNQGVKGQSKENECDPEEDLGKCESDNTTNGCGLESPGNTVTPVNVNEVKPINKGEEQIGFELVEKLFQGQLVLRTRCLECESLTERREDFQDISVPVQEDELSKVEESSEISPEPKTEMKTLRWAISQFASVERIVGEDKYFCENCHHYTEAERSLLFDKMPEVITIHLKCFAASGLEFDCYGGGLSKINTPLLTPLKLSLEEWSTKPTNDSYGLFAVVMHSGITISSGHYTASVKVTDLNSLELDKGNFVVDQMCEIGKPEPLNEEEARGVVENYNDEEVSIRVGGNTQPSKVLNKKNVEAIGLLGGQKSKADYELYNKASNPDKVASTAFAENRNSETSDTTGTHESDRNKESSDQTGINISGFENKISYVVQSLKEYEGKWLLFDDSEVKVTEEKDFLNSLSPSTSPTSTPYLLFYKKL
# Sequence of Estrogen receptor (Homo sapiens) (P03372 whole entry, looked up): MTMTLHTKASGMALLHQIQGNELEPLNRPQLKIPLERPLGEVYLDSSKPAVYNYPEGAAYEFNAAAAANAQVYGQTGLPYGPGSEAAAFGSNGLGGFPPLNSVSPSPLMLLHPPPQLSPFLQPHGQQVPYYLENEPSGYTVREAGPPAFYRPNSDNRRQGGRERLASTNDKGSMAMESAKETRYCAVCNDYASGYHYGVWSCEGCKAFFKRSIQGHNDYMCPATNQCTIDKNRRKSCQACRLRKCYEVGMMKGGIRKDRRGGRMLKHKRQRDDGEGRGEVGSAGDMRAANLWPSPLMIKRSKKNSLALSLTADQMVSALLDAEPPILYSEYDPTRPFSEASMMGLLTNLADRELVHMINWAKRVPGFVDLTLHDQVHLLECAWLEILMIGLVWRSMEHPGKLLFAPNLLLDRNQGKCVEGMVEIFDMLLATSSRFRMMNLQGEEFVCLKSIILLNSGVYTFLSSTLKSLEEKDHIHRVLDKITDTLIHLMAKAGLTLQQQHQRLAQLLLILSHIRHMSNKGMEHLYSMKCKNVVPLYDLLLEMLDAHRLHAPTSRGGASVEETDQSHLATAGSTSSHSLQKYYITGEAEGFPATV
# Sequence of Thyrotropin-releasing hormone receptor (Homo sapiens) (P34981 whole entry, looked up): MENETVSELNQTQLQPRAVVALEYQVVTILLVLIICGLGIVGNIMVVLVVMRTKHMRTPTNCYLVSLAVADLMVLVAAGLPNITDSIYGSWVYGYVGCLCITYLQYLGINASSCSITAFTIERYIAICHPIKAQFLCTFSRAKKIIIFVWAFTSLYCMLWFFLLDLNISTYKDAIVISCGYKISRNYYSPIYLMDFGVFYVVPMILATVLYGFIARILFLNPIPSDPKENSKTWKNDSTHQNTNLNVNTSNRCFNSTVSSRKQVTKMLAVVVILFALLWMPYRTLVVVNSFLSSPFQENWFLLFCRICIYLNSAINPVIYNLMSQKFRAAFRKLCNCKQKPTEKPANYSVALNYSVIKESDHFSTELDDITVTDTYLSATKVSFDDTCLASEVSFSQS
# Sequence of Galactokinase (Homo sapiens) (P51570 whole entry, looked up): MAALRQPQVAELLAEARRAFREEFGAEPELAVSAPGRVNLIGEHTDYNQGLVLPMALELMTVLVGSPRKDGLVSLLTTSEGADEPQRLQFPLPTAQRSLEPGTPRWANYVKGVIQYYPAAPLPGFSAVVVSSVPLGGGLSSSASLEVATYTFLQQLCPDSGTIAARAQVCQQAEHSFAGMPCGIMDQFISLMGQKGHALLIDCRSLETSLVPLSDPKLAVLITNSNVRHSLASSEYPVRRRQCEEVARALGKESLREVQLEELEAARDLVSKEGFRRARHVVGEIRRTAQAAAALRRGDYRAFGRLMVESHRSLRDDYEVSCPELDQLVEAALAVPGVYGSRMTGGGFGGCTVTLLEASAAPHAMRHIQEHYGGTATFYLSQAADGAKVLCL
# Sequence of phosphoglycerate mutase (Leishmania major) (Q4Q090 1-553): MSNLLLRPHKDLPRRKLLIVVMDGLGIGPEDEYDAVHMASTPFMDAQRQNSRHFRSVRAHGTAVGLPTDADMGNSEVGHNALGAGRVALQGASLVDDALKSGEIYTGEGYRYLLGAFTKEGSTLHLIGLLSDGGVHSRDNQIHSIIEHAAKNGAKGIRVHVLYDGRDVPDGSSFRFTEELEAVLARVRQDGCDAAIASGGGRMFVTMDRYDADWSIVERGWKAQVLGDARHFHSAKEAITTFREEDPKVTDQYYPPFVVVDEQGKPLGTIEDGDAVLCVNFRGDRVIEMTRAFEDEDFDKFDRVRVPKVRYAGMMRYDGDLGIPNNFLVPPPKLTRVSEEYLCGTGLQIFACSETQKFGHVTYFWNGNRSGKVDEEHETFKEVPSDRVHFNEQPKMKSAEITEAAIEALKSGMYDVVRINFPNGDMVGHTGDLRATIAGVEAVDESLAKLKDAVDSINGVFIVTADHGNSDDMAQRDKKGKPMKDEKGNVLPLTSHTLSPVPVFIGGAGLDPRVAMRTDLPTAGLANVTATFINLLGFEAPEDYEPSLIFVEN
# Sequence of Peptidyl-prolyl cis-trans isomerase NIMA-interacting 1 (Homo sapiens) (Q13526 whole entry, looked up): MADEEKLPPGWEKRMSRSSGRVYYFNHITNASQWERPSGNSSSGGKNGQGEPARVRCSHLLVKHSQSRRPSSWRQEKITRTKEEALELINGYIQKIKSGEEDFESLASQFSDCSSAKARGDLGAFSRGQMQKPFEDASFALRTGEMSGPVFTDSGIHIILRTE
# Sequence of Phosphoglycerate kinase, glycosomal (Trypanosoma brucei brucei) (P07378 whole entry, looked up): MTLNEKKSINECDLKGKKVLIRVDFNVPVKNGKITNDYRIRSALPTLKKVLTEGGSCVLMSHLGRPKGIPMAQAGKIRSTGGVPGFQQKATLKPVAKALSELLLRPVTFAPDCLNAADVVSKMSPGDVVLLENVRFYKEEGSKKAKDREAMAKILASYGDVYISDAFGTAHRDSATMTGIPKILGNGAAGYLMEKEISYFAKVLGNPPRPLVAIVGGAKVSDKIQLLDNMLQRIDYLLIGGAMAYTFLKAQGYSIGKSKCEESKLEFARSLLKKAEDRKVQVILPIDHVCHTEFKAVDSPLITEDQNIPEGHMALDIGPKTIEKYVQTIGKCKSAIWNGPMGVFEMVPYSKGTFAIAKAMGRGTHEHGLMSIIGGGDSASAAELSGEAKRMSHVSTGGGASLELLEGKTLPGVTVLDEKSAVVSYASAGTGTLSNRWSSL
smiles,measurement,setting,value
CCCCCN(C)CCC(O)(P(=O)(O)O)P(=O)(O)O,outcome,[1],inactive
COC(=O)[C@@H]1[C@H]2C[C@H]3c4[nH]c5ccccc5c4CCN3C[C@@H]2CC[C@@H]1O,outcome,[1],inactive
C=C(C)[C@H]1CN[C@H](C(=O)O)[C@H]1CC(=O)O,outcome,[2],inactive
same,activation,[3],1.12%
same,outcome,[4],inactive
same,outcome,[5],inactive
same,outcome,[6],inactive
same,outcome,[7],inactive
same,outcome,[8],inactive
same,outcome,[9],inactive
same,outcome,[1],inactive
same,Potency,[10],inactive
same,outcome,[11],inactive
same,outcome,[12],inactive
C[C@]12CCC(=O)C=C1CC[C@@H]1[C@@H]2CC[C@]2(C)C(=O)CC[C@@H]12,activation,[3],2.12%
same,outcome,[5],inactive
same,outcome,[6],inactive
same,Potency,[10],inactive
same,outcome,[13],inactive
same,Potency,[14],inactive
same,activation,[15],-2.26%
CC(=O)OCC(=O)[C@@]1(O)CC[C@H]2[C@@H]3CCC4=CC(=O)CC[C@]4(C)[C@H]3C(=O)C[C@@]21C,outcome,[1],inactive
C[C@@H](O)[C@H]1C(=O)N2C(C(=O)O)=C(SCCN=CN)C[C@H]12,outcome,[1],inactive
CC(C)C[C@H]1C(=O)N2CCC[C@H]2[C@]2(O)O[C@](NC(=O)[C@@H]3C=C4c5cccc6[nH]c(Br)c(c56)C[C@H]4N(C)C3)(C(C)C)C(=O)N12,Potency,[10],inactive
O=C1OC(c2ccc(O)c(S(=O)(=O)O)c2)(c2ccc(O)c(S(=O)(=O)O)c2)c2c(Br)c(Br)c(Br)c(Br)c21,Potency,[10],50.1 µM (active)
Oc1ccc(Cl)cc1,Potency,[10],inactive
COc1cccc([C@@]2(O)CCCC[C@@H]2CN(C)C)c1,Potency,[10],inactive
COc1ccc2c(c1)C13CCCC[C@@H]1C(C2)N(C)CC3 (stereo not given in full),Potency,[10],inactive
Cc1cc(C(C#N)c2ccc(Cl)cc2)c(Cl)cc1NC(=O)c1cc(I)cc(I)c1O (stereo not given),Potency,[10],50.1 µM (active)
CCCCCCC(=O)CCCCCC/C=C/C[C@@H](O)[C@H](O)[C@@](N)(CO)C(=O)O,Potency,[10],inactive
CC(C)(C)c1ccc(O)cc1,Potency,[10],inactive
CC(=O)N1CCN(c2ccc(OC[C@H]3CO[C@](Cn4ccnc4)(c4ccc(Cl)cc4Cl)O3)cc2)CC1,outcome,[1],inactive
same,Potency,[10],inactive
same,Potency,[14],44.7 µM (active)
same,activation,[15],-1.01%
CCC1(c2ccccc2)C(=O)N(COC)C(=O)N(COC)C1=O,Potency,[10],inactive
CN1C(=O)C(O)N=C(c2ccccc2)c2cc(Cl)ccc21 (stereo not given),Potency,[10],inactive
CCC1(CC)C(=O)C=CNC1=O,Potency,[10],inactive
C[C@]12CC[C@@H]3c4ccc(OC(=O)N(CCCl)CCCl)cc4CC[C@H]3[C@@H]1CC[C@@H]2O,Potency,[10],50.1 µM (active)
O=C1Nc2ccc(Cl)cc2C(c2ccccc2Cl)=NC1O (stereo not given),Potency,[10],inactive
CC[N+](CC)(CC)CCOc1cccc(OCC[N+](CC)(CC)CC)c1OCC[N+](CC)(CC)CC,outcome,[1],inactive
same,Potency,[10],inactive
NC(=O)CS(=O)C(c1ccccc1)c1ccccc1 (stereo not given),Potency,[10],inactive
NNc1ccccc1,Potency,[10],inactive
Clc1ccc2c(c1)C(c1ccccc1)=NCc1nncn1-2,Potency,[10],inactive
Cn1c(=O)c2[nH]cnc2n(C)c1=O,outcome,[1],inactive
same,activation,[15],0.492%
CNC(C)(C)Cc1ccccc1,Potency,[10],inactive
O=C1CN=C(c2ccccc2)c2cc([N+](=O)[O-])ccc2N1,Potency,[10],inactive
CN1C(=O)NC(=O)C(C)(C2=CCCCC2)C1=O (stereo not given),Potency,[10],inactive
COc1ccc2[nH]cc(CCNC(C)=O)c2c1,outcome,[1],inactive
same,activation,[15],0.0339% and -2.2% and -1.63%
O=c1[nH]c(=O)n([C@H]2C[C@H](O)[C@@H](CO)O2)cc1Br,outcome,[1],inactive
same,activation,[15],-3.6%
CN1CCC(O)(c2ccc(F)cc2)C(C(=O)c2ccc(F)cc2)C1 (stereo not given),Potency,[10],inactive
CN1C(=O)CC(=O)N(c2ccccc2)c2cc(Cl)ccc21,Potency,[10],inactive
Cc1nnc2n1-c1ccc(Cl)cc1C(c1ccccc1)=NC2,Potency,[10],inactive
CC(C)(C)NCC(O)c1cc(Cl)c(N)c(C(F)(F)F)c1 (stereo not given),Potency,[10],inactive
O=c1c(-c2ccc(O)cc2)coc2cc(O)cc(O)c12,outcome,[1],inactive
same,activation,[15],-3.37%
CC(=O)c1ccc(S(=O)(=O)NC(=O)NC2CCCCC2)cc1,outcome,[1],inactive
same,activation,[15],-2.29% and -1.81%
COP(=S)(OC)Oc1ccc(S(=O)(=O)N(C)C)cc1,Potency,[10],inactive
NC(=O)c1cc([N+](=O)[O-])cc([N+](=O)[O-])c1,Potency,[10],inactive
O=C1Nc2ccc(Cl)cc2C(c2ccccc2)=NC1O (stereo not given),Potency,[10],inactive
O=C1c2ccccc2C(=O)c2ccccc21,Potency,[10],inactive
CN=C(NC#N)NCCSCc1nc[nH]c1C,outcome,[1],inactive
same,activation,[15],1.62%
Nc1ccc([As](=O)(O)O)cc1,Potency,[10],inactive
same,Potency,[16],15.8 µM (active)
